Most compounds without a hit are left out; they make up all but 5.8% or so of the library.
RORgamma inh – qHTS for inhibitors of ROR gamma transcriptional activity; Drosophila S2 Gal4-RORgamma UAS-luciferase reporter, 20 h; AID 2551, 2010; Potency, µM (top dose mostly 53.6 µM), usual class: inhibitors; hit rate 5.4% among 310,000; Nuclear receptor ROR-gamma (Mus musculus), P51450; also: nearly all actives have a fitted effect of over 60% in size
Target sequence (P51450 whole entry, looked up, the tested form may be a part): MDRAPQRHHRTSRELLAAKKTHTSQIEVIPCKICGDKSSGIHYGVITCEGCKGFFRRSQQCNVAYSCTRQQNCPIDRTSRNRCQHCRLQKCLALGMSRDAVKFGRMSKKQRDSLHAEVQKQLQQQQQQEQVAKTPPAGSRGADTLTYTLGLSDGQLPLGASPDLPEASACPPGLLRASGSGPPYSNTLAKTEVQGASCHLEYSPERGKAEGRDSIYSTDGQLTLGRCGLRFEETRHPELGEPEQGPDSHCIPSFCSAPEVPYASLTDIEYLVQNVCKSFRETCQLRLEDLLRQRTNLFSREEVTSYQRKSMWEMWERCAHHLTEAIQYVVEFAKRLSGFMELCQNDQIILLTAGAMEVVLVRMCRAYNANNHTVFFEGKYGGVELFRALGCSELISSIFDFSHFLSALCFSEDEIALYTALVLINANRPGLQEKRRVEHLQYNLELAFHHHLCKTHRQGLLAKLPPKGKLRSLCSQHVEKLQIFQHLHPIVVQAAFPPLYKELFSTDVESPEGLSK
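Luciferase reporter read in Schneider cells carrying Gal4-RORγ (mouse) and UAS-Photinus luciferase; cells given compound 1 h before 700 uM copper sulfate induction, then incubated 20 h at ambient temperature.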
VP16 counter – VP16 counterscreen qHTS for inhibitors of ROR gamma transcriptional activity. AID 2546, 2010. hit rate 3.5% among 310,000. Potency, µM (doses to about 53.6 µM), most hits filed as inhibitors. Drosophila S2 Gal4-VP16 UAS-luciferase, luminescence, 20 h;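 also: Gal4-VP16 expression switched on by copper sulfate through the metallothionein promoter; nearly all actives have a fitted effect of over 50% in size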
TRPV1 agonist – HTS Assay for Compounds that Act as Agonists of the Vanilloid Receptor 1; Transient receptor potential cation channel subfamily V member 1 (Homo sapiens), Q8NER1; TRPV1-expressing cells, Fluo-8 calcium influx, agonist mode; activation, % at 8.33 µM; hit rate 0.19% among 320,000; in the data active = activation above about 80%; inconclusive = between about 30% and that limit
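TRPV1-expressing cells were cultured overnight at 35.5C and loaded with Fluo-8 calcium dye for 40 to 90 min at room temperature. After a 10 s baseline, compound was added and calcium influx was read kinetically for 3 min (ex 480/em 520 nm).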
uPA surface inh – qHTS for Inhibitors of Cell Surface uPA Generation; cell surface uPA generation assay, qHTS; Potency, µM (titrated, usually from 38.3 µM), actives largely listed as inhibitors; hit rate 0.31% among 330,000; AID 540303, 2011; active = well fitted inhibition curve with a large enough effect; inconclusive = small, poorly fitted or top-dose-only effect; inactive = no such curve, though single readings can be large or run the other way; tested in mouse RAW 264.7 cells; also: nearly all actives have a fitted effect of over 55% in size
TRPV1 potentiator – HTS Assay for Compounds that Act as Potentiators of the Vanilloid Receptor 1; TRPV1-expressing cells, Fluo-8 calcium influx, capsaicin EC20 potentiation; hit rate 0.02% among 320,000; Transient receptor potential cation channel subfamily V member 1 (Homo sapiens), Q8NER1; potentiation, % at 8.33 µM; in the data active = potentiation above about 80%; inconclusive = between about 30% and that limit
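Fluo-8 calcium influx in TRPV1-expressing cells, kinetic read (ex 480/em 520 nm). Compound added and read 3 min for agonist activity, followed by capsaicin at EC20 final and 2 min further read for enhancement.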
Of the large screens only hits and unclear results are named; the others gave an inactive call. Unless noted, calls follow the shape of the dose curve; as a rule, active = well fitted curve in the direction sought with a large enough effect; inconclusive = small, poorly fitted or top-dose-only effect, or another doubt; inactive = no such curve, though single readings can be large; an effect the other way counts as inactive or inconclusive.

O=C(NN=C1CCN(Cc2ccccc2)CC1)c1cc(Br)ccc1O	RORgamma inh 3.5µM, VP16 counter inconclusive
CC(C)C[C@H](NC(=O)[C@H](CC(C)C)NC(=O)[C@H](Cc1ccccc1)NC(=O)[C@@H](N)CO)C(=O)N[C@@H](CCCN=C(N)N)C(=O)N[C@@H](CC(N)=O)C(=O)O	none (no result: TRPV1 agonist, uPA surface inh, TRPV1 potentiator)
CCNc1ncc2nc(-c3cccs3)c(=O)n(Cc3cccs3)c2n1	none (no result: TRPV1 agonist, uPA surface inh, TRPV1 potentiator)
CN(C)S(=O)(=O)c1ccc(NC(=O)/C=C/c2ccccc2Cl)cc1	RORgamma inh 0.5µM, TRPV1 agonist inconclusive
Cc1ccc(S(=O)(=O)N2CCOCC2)cc1C(=O)OCC(=O)N1CCCC1=O	none (no result: RORgamma inh, VP16 counter, TRPV1 agonist, TRPV1 potentiator)
S=C(NC1CC2CCC1C2)N1CCN(c2cccc(Cl)c2)CC1 (configuration not stated)	RORgamma inh 22.4µM, TRPV1 agonist inconclusive
O=C(CCC(=O)N/N=C/c1ccccc1O)NCc1ccccc1	RORgamma inh 20µM
Cc1cc(-c2cccs2)c(C#N)c(=S)[nH]1	RORgamma inh 10µM, VP16 counter inconclusive
CC(=O)N1N=C(c2ccc(C)cc2)OC1c1ccc(Br)cc1 (configuration not stated)	none
Cc1cccc(CSc2cccc3cccnc23)c1	RORgamma inh 4.47µM, VP16 counter 7.94µM
O=[N+]([O-])c1ccc(NC(=S)NCCc2ccc(F)cc2)cc1	RORgamma inh inconclusive, VP16 counter inconclusive, TRPV1 agonist inconclusive
O=c1c2ccccc2sc2ccc(C#CC3(O)CCCCC3)cc12	uPA surface inh 2.5µM (no result: RORgamma inh, VP16 counter, TRPV1 agonist, TRPV1 potentiator)
O=C(NCCc1ccccc1)c1ccc2c(c1)OCCO2	RORgamma inh 1.4µM, VP16 counter 1.3µM, TRPV1 agonist inconclusive
NC(=S)N/N=C/c1cc([N+](=O)[O-])ccc1Cl	RORgamma inh 25µM
S=c1[nH]nc(CSc2nc3ccccc3s2)n1C1CCCCC1	RORgamma inh 0.2µM, VP16 counter 1.3µM
COc1ccc(NC(=O)c2ccc3c(c2)N(C)CCS3)cc1	TRPV1 agonist 96.6
O=C(Nc1ccc(O)c(-c2nc3ccccc3o2)c1)C1(c2ccc(Br)cc2)CCCC1	RORgamma inh 6.3µM, VP16 counter 5.6µM
CC(C)Oc1cccc(C(=O)NC(=S)Nc2ccccc2)c1	RORgamma inh inconclusive, VP16 counter 5µM
C=CC[C@@H]1C=C[C@@H](O/N=C\c2ccc(C(=O)N3[C@H](c4ccc(C)cc4)[C@@H](C)CC[C@H]3C(=O)OC)cc2)[C@@H](CO)O1	none (no result: TRPV1 agonist, uPA surface inh, TRPV1 potentiator)
CCOC(=O)c1sc(Nc2nc3c(OC)cccc3s2)nc1C	RORgamma inh inconclusive, VP16 counter inconclusive (no result: uPA surface inh)
O=C(CSc1nnc(-c2ccc(O)cc2)n1Cc1ccco1)c1cccs1	none (no result: uPA surface inh)
Cc1ccc(NC2=CC(=O)c3sc(C)nc3C2=O)cc1	RORgamma inh 2.2µM, VP16 counter 2.5µM (no result: TRPV1 agonist, uPA surface inh, TRPV1 potentiator)
O=C(CN1C(=O)NC(c2ccccc2)(c2ccccc2)C1=O)NCc1ccc(F)cc1	none (no result: RORgamma inh, VP16 counter, TRPV1 agonist, TRPV1 potentiator)
COC(=O)C(C(C)C)N1CC(=O)c2ccccc2S1(=O)=O (configuration not stated)	none (no result: TRPV1 agonist, uPA surface inh, TRPV1 potentiator)
Fc1ccc2[nH]c3c(N4CCc5ccccc5C4)ncnc3c2c1	RORgamma inh 11.2µM, VP16 counter 3.16µM (no result: TRPV1 agonist, TRPV1 potentiator)
O=c1c2ccccc2sn1-c1ccccc1	RORgamma inh 3.55µM, VP16 counter 2.82µM
CCNC(=S)NN=C1c2ccccc2-c2ccccc21	RORgamma inh 1.8µM, VP16 counter 3.2µM
COc1cc(C2SC(C)C(=O)N2CCc2ccccc2)cc(OC)c1OC (configuration not stated)	none
CC(NC(=S)Nc1c(Br)cccc1OC(F)F)C(C)(C)C (configuration not stated)	RORgamma inh 10µM, VP16 counter inconclusive
O=C(NC(=S)N1CCCCC1)c1csc([N+](=O)[O-])c1	RORgamma inh 0.35µM, VP16 counter 1.1µM
CCOc1cc2[nH]c(=S)n(CCOC)c(=O)c2cc1OCC	RORgamma inh 2.8µM, VP16 counter 8.9µM
CCOc1ccc(NC(=O)c2ccc(S(=O)(=O)N(C)C)cc2)cc1	TRPV1 agonist inconclusive
COc1ccc(N(CC(=O)N2c3ccccc3CC2C)S(=O)(=O)c2c(C)noc2C)cc1 (configuration not stated)	none
O=C(Nc1ccc(OCc2ccccc2)cc1)Nc1cccnc1	TRPV1 agonist inconclusive
Cc1cc(N2CCCC2)ccc1NC(=O)COc1cccc(C(F)(F)F)c1	RORgamma inh 11µM, VP16 counter inconclusive
CC(C)(C)OC(=O)NC(Cc1ccccc1)C(O)c1ccco1 (configuration not stated)	none (no result: TRPV1 agonist, uPA surface inh, TRPV1 potentiator)
CC1=CC(C)(C)NC(=S)N1c1ccc2ccccc2c1	RORgamma inh 3.5µM, VP16 counter 6.3µM
COc1ccc(NC2=Nc3ccccc3N3C2=Nc2c(c(C)nn2-c2ccc(C)cc2)C3c2cccnc2)cc1 (configuration not stated)	none
COc1ccc(C2=Nn3c(nnc3-c3ccc(OC)cc3OC)SC2)c(OC)c1	none (no result: TRPV1 agonist, uPA surface inh, TRPV1 potentiator)
COc1ccc(C(=O)Nc2ccc(N3CCN(C)CC3)cc2)cc1	none
CC(C)C(=O)N1CCN(c2ccccc2NC(=S)NC(=O)c2ccco2)CC1	none (no result: RORgamma inh, VP16 counter, TRPV1 agonist, TRPV1 potentiator)
CCOC(=O)c1c(C)[nH]c2ccc3c(c12)CN1CCc2cc(OC)ccc2[C@@H]1O3	VP16 counter inconclusive (no result: TRPV1 agonist, uPA surface inh, TRPV1 potentiator)
Cc1ccc(C(=O)c2c(NC(=O)CSc3nnc(N)s3)sc3c2CCCC3)cc1	none
CCOC(=O)[C@H]1[C@H]2COc3ccc(C)cc3[C@@H]2N2C(=O)c3cc(F)c(F)cc3NC(=O)[C@@]12C	TRPV1 agonist 80.8 (no result: RORgamma inh, VP16 counter)
O=C(N/N=C\c1ccc(CNS(=O)(=O)c2ccccc2)o1)C(=O)Nc1ccc(F)cc1	RORgamma inh inconclusive
c1ccc(Cn2c(CN3CCCC3)nc3ccccc32)cc1	RORgamma inh 14µM, VP16 counter inconclusive
COc1ccc2nc(N)sc2c1	TRPV1 potentiator inconclusive (no result: uPA surface inh)
CC(=O)NCC(=O)NC1CCCc2c1cnn2-c1ccc(C(C)(C)C)cc1 (configuration not stated)	RORgamma inh inconclusive
COc1ccc(C(=O)N2CCC3(CCN(C(=O)Nc4ccccc4)CC3)CC2)cc1	none (no result: TRPV1 agonist, uPA surface inh, TRPV1 potentiator)
O=C(C[n+]1cc(-c2ccc(Cl)cc2)n2c1CCC2)Nc1nc(-c2ccc(F)cc2)cs1	none
CC(=O)Nc1ncc(Cc2ccc(Cl)cc2Cl)s1	RORgamma inh inconclusive
NNC(=O)c1cc2ccccc2cc1NS(=O)(=O)c1ccccc1	RORgamma inh 20µM, VP16 counter inconclusive
COC(=O)N/N=C/c1cc([N+](=O)[O-])cc(Br)c1O	RORgamma inh 11µM, VP16 counter inconclusive
O=C1CS/C(=N/N=C2CCCC2)N1	RORgamma inh 7.94µM, VP16 counter inconclusive
O=C(CN1C(=O)c2ccccc2S1(=O)=O)c1ccccc1Cl	RORgamma inh 8.91µM, VP16 counter inconclusive (no result: uPA surface inh)
O=CN/C=C/c1cc(F)cc(F)c1F	none (no result: TRPV1 agonist, uPA surface inh, TRPV1 potentiator)
COC(=O)c1c(C)cc(O)c(C=O)c1O	none (no result: RORgamma inh, VP16 counter, TRPV1 agonist, TRPV1 potentiator)

Screening data: PubChem, National Center for Advancing Translational Sciences (NCATS)
